# Assay outcomes (PubChem)
# Only some compounds are listed: those with a hit (about 20% of all), similar ones and a draw of the others.
# Pf growth 48h – inhibits P. falciparum growth in the first generation, 48 h; P. falciparum luciferase growth in erythrocytes, 48 h; Potency, µM (top dose mostly 28.7 µM), usual class: inhibitors; hit rate 5.9% among 310,000
#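 Luminescence readout; reporter = integrated firefly luciferase in P. falciparum. RBC culture at 2% hematocrit, 0.1% parasitemia final, 37 C/5% CO2; decreased signal taken as growth inhibition.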
# Pf growth 96h – P. falciparum growth inhibition at 96 hour, primary screen for plastid delayed-death inhibitors; Potency, µM (highest dose often 28.7 µM), most hits filed as inhibitors; P. falciparum luciferase reporter growth, 96 h; hit rate 6.9% among 320,000
#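 P. falciparum expressing integrated firefly luciferase, in erythrocytes at 2% hematocrit, 0.05% parasitemia, incubated with compounds 96 h at 37 C, 5% CO2. Growth inhibition read as loss of luminescence; two-generation exposure targets delayed-death apicoplast inhibitors.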
# HCMV inh – inhibitors of human cytomegalovirus; HFF cells, HCMV-luciferase reporter, 72 h; hits give low values; activity change, negative = inhibition, % at 57.5 µM; hit rate 4.5% among 410,000; in the data active = activity change below about -60%; inconclusive = no clear call, values can overlap the other calls; inactive = above about -39%
#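 Inhibition of viral replication was scored as loss of reporter luminescence in HFFs infected with HCMV-luciferase (MOI 1 PFU/cell) for 72 h; compounds tested at 2 doses, normalized to buffer and Salinomycin controls.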
# Shiga inhibitor – Shiga toxin inhibition; Vero cells, Shiga toxin protein synthesis inhibition reporter; inhibition, % at 38.7 µM; hit rate 9.2% among 290,000; AID 2315; in the data active = inhibition mostly above about 28%, no sharp cut-off; inactive = mostly below about 43%
# Cycloheximide cs – counter-screen hit for Shiga toxin inhibitors, cycloheximide | cell reporter, cycloheximide protein synthesis inhibition counterscreen | max response, % | hit rate 12% among 300,000; in the data active = max response mostly above about 13%, no sharp cut-off; inactive = mostly below about 14%; note: read at 38.3 µM for the half of the compounds with a filed dose
# Hits are given with their value; n = inactive; u = inconclusive; x = no result given. Unless noted, calls come from the whole dose curve; as a rule, active = well fitted inhibition curve with a large enough effect; inconclusive = small, poorly fitted or top-dose-only effect, or another doubt; inactive = no such curve, though single readings can be large or run the other way.
SMILES,Pf growth 48h,Pf growth 96h,HCMV inh,Shiga inhibitor,Cycloheximide cs
CC1CCCN(CCCNS(=O)(=O)c2cc(Br)cc3c2N(C(=O)C2CC2)CC3)C1 (stereo not given),n,n,n,n,n
NC(=O)c1ccsc1NC(=O)CS(=O)(=O)c1ccccc1,n,n,n,x,x
Cc1nc2ncnn2c(C)c1CCC(=O)NC(C)CCc1ccco1 (stereo not given),n,12µM,n,n,n
Oc1cccc(C(Nc2nccs2)c2ccc3cccnc3c2O)c1 (stereo not given),3.3µM,u,-93,n,n
Cn1cc(Br)c(C(=O)Nc2ncc(Br)s2)n1,n,n,n,n,36
CCCn1nc(NC(=O)c2cccs2)c2cc3cc(C)ccc3nc21,u,n,n,37,25
Cc1nc2ccccc2c(=O)n1/N=C/c1ccccc1F,x,9.28µM,n,104.6,51.7
O=C(NCC(=O)N(Cc1cccs1)C(C(=O)NC1CCCC1)c1ccncc1)c1ccco1 (stereo not given),n,u,n,n,n
CCOC(=O)c1ccc(NC(=O)N2CC3CCCN3c3ccccc32)cc1 (stereo not given),x,x,n,x,x
O=S(=O)(c1ccccc1)c1ccc(N2CCCCCC2)cc1,u,u,n,x,21
O=C1NC2C(O)C(O)C(O)C(O)C2c2cc3c(c(O)c21)OCO3 (stereo not given),x,x,-97.7,x,x
COc1ccc(S(=O)(=O)Nc2ccccc2OC)cc1NC(=O)c1cc2ccccc2oc1=O,n,n,n,148,38
Cc1cc2occ(CC(=O)N(C)CC(=O)Nc3c(C)cccc3C)c2cc1C,u,n,n,x,x
CCC1CCCCN1C(=O)/C=C/c1ccc2c(c1)OCO2 (stereo not given),n,u,n,n,9.8
Cn1nc([N+](=O)[O-])nc1S(C)(=O)=O,n,4.65µM,u,n,31.0
O=C(O)c1ccc2c(c1)S(=O)(=O)c1cc(N3CCN(c4cnccn4)CC3)ccc1C2=O,x,x,n,x,x
CC(C)CN(C)C(=O)CC1C(=O)NCCN1C (stereo not given),n,n,x,n,n
C[C@H]1c2cccc(O)c2C(O)=C2C(=O)C3(O)C(O)=C(C(N)=O)C(=O)[C@@H](N(C)C)[C@@H]3[C@@H](O)[C@@H]21 (stereo not given in full),4.7µM,0.37µM,u,x,x
O=C(Nc1ccccc1Cl)c1ccc2nc(N3CCOCC3)sc2c1,n,u,u,n,11
NC(=O)CCCn1c(C(=O)c2cc(Cl)c(N)c(Cl)c2)c2ccc(C(F)(F)F)cc2[n+]1[O-],5.9µM,4.7µM,n,x,x
O=C(NCCNC(=O)c1ccco1)c1ccco1,n,u,n,n,n
Cc1cc(C)n(C(=O)CSc2nnc(SCC(=O)n3nc(C)cc3C)s2)n1,n,n,n,n,n
N#Cc1c(N2CCCC(O)C2)nc(N)c2c(N)nc3c(c12)CC(=O)N3C12CC3CC(CC(C3)C1)C2 (stereo not given),u,0.208µM,n,n,n
C=CCN=C(C)C1=C(O)C(C)OC1=O (stereo not given),n,n,n,n,n
Cc1cccnc1NC(=O)Cn1nc([N+](=O)[O-])cc1C,u,u,u,n,n
SMILES,Pf growth 48h,Pf growth 96h,HCMV inh,Shiga inhibitor,Cycloheximide cs
CCOc1ccc(C(=O)NCC(=O)Nc2ccc3c(c2)OCO3)cc1OCC,u,n,n,x,x
COc1ccc(/C=C/c2nnc(NC(C)=O)s2)cc1,n,n,n,72,35
Cc1cc(Cl)c2oc(C(=O)N(C)CCc3cnn(C)c3)c(C)c2c1,n,10µM,n,n,n
CCOC(=O)c1cc(NC(=O)N(C(C)C)C(C)C)c(C)nc1C,n,u,n,n,n
O=C(Cn1cc(S(=O)(=O)Cc2ccccc2)c2ccccc21)Nc1ccccc1,n,n,x,n,n
CC[n+]1c(C)sc2sc3ccccc3c21,1.85µM,u,x,n,n
C/C=C(/C)C(=O)O[C@H]1C[C@@]2(C)O[C@H]2[C@@H](OC(C)=O)C2(C)CC[C@@](O)(C(C)C)C12 (stereo not given in full),x,x,x,n,n
Cc1ccccc1OCCn1cc(C(=S)N2CCCC2)c2ccccc21,x,x,n,x,x
CCC(=O)NCCc1nc2cc(NC(=O)Nc3ccccc3)ccc2n1C,n,n,n,43,n
CCc1noc(C)c1C(=O)Nc1ccc(-c2nnc3n2CCCCC3)cc1,n,n,n,x,x
c1ccc(Nc2cccc3c(Nc4ccccc4)cccc23)cc1,n,n,n,n,n
CC(C)CCNC(=O)C(C)N(Cc1ccc(F)cc1)C(=O)c1ccc(CN2CCCCC2)o1 (stereo not given),n,n,n,n,n
CCOC(OCC)P(=O)(c1ccccc1)c1ccccc1,n,12µM,n,n,n
CCOC(=O)C1=C(CC)Nc2ccccc2N=C1NC(=O)c1ccc(C)c(S(=O)(=O)N2CCOCC2)c1,u,10.4µM,n,x,x
O=C(Nc1ccc2c(c1)OCCO2)c1cc2sccc2n1Cc1ccc(F)cc1,u,10µM,n,65,31
C=CCn1cccc(C(=O)Nc2ccc(C)cc2)c1=O,x,n,n,102,77
COc1ccc(OC)c(/C=C2\SC(N3CCCCC3)=NC2=O)c1,n,n,n,n,n
O=C(Nc1ccc(F)cc1)N1CCN(CCc2ccccc2)CC1,u,n,n,n,n
Cc1ccc(NC2CCCN(C(=O)CCCN3CCCCC3=O)C2)cc1C (stereo not given),u,u,n,n,13
Fc1cccc(F)c1C(Nc1nncs1)Nc1nncs1,x,x,n,x,x
CCOC(=O)CSc1nc(NCc2ccco2)c2ccccc2n1,n,n,n,n,n
COc1cccc(-c2c(-c3cc(OC)cc(OC)c3)n(C)c3ccc(-c4cnc(N5CCOCC5)nc4)cc23)c1,x,x,-65,x,x
COc1ccc(C(F)(F)F)cc1NC(=O)c1nc2nc(C)cc(C(F)F)n2n1,3.7µM,u,n,n,n
COc1ccc(S(=O)(=O)N2CCN(Cc3ccccc3)CC2)c(C)c1,n,u,n,n,n
S=C(NCc1ccco1)N1CCN(c2nc(-c3ccc(Cl)cc3)cs2)CC1,n,n,-74.1,n,n
SMILES,Pf growth 48h,Pf growth 96h,HCMV inh,Shiga inhibitor,Cycloheximide cs
Cc1nnc(NC(=O)CN2CCN(Cc3c(Cl)cccc3Cl)CC2)s1,n,n,n,n,n
C/C(Cn1cnc([N+](=O)[O-])n1)=N\NC(=O)c1ccccc1O,n,n,n,39,24
COc1ccc(C(=O)C(Cc2ccccc2)N(C)C)cc1 (stereo not given),u,1.31µM,n,42.4,30.6
O=C(Nc1nc2ccc(F)cc2s1)C1=COCCO1,n,n,n,x,x
Cc1nn(C(C)(C)C)c(OC(=O)C2CCCC2)c1S(=O)(=O)c1ccccc1,n,10µM,n,n,n
O=C(NCCCc1ccccc1)c1ccccc1,n,9.3µM,n,76,40
COC(=O)c1ccccc1-c1ccc(C=O)o1,n,n,n,n,n
Cc1ccc(C(=O)NC2CCCCC2)cc1,n,n,n,n,30.7
CCOC(=O)C(NC(C)=O)C(OC(C)=O)c1cccc(N(CCCl)CCCl)c1 (stereo not given),u,10µM,-64,n,n
CC1Cc2nc(SCC(=O)c3ccccc3)n(Cc3ccccc3)c(=O)c2S1 (stereo not given),u,u,n,40.5,14.2
CN(C(=O)c1ccccc1C(=O)OCC(=O)c1ccc(F)cc1)c1ccccc1,8.3µM,u,n,x,x
Oc1ccc(/C=N\Nc2nncc(-c3ccccc3)n2)cc1,u,2.3µM,-66,51,23
COc1ccc(NS(=O)(=O)c2ccc3c(c2)CC(C)N3C(=O)C2CCC2)cc1OC (stereo not given),x,x,-78,x,x
Cc1nn(-c2ccccc2)c(Cl)c1/C=N/N1CCN(c2ccccn2)CC1,n,n,u,n,n
COc1ccc(C(=O)NCCc2c[nH]c3ccccc23)cc1S(=O)(=O)N1CCOCC1,u,n,n,n,n
